Results taken from article PMC7826789 (International Journal of Molecular Sciences, 2021).

How the values were obtained:
Conditions in all cases: Compound Concentration (nM):1000
CSNK2A2 = tested on: CSNK2A2
CTK = tested on: T1, CTK
T1 construct: gene MATK

DAPK1 = tested on: DAPK1
DAPK2 = tested on: DAPK2
DAPK3 = tested on: DAPK3
DCAMKL1 = tested on: T2, DCAMKL1
T2 construct: gene DCLK1

DCAMKL2 = tested on: T3, DCAMKL2
T3 construct: gene DCLK2

DCAMKL3 = tested on: T4, DCAMKL3
T4 construct: gene DCLK3

DDR1 = tested on: DDR1
DDR2 = tested on: DDR2
DLK = tested on: T5, DLK
T5 construct: gene MAP3K12

DMPK2 = tested on: T6, DMPK2
T6 construct: gene CDC42BPG

DMPK = tested on: DMPK
DRAK1 = tested on: T7, DRAK1
T7 construct: gene STK17A

DRAK2 = tested on: T8, DRAK2
T8 construct: gene STK17B

DYRK1A = tested on: DYRK1A
DYRK1B = tested on: DYRK1B
DYRK2 = tested on: DYRK2
EGFR(E746-A750del) = tested on: EGFR(E746-A750del)
EGFR(G719C) = tested on: EGFR(G719C)
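Note: KINOMEscan scanMAX binding as percent activity remaining versus control; lower means stronger binding.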

| Compound | Percent Control (CSNK2A2) | Percent Control (CTK) | Percent Control (DAPK1) | Percent Control (DAPK2) | Percent Control (DAPK3) | Percent Control (DCAMKL1) | Percent Control (DCAMKL2) | Percent Control (DCAMKL3) | Percent Control (DDR1) | Percent Control (DDR2) | Percent Control (DLK) | Percent Control (DMPK2) | Percent Control (DMPK) | Percent Control (DRAK1) | Percent Control (DRAK2) | Percent Control (DYRK1A) | Percent Control (DYRK1B) | Percent Control (DYRK2) | Percent Control (EGFR(E746-A750del)) | Percent Control (EGFR(G719C)) |
| --- | --- | --- | --- | --- | --- | --- | --- | --- | --- | --- | --- | --- | --- | --- | --- | --- | --- | --- | --- | --- |
| CCc1ccc(Oc2nccc(-c3c(-c4ccc(F)cc4)ncn3C3CCNCC3)n2)cc1 [SB-242719] | 69% | 89% | 92% | 74% | 69% | 77% | 81% | 100% | 73% | 94% | 100% | 2.1% | 100% | 77% | 55% | 95% | 98% | 76% | 46% | 69% |
| CC1=C(C(=O)Nc2ccc3[nH]ncc3c2)C(c2ccc(Cl)c(Cl)c2)CC(=O)N1 (stereo not shown) [GSK299115A] | 79% | 62% | 81% | 83% | 81% | 83% | 55% | 45% | 88% | 81% | 77% | 82% | 100% | 100% | 84% | 70% | 59% | 68% | 98% | 66% |
| NS(=O)(=O)c1ccc(N/N=C2\C(=O)Nc3ccc(C(=O)NCc4ccncc4)cc32)cc1 [GW300657X] | 28% | 97% | 63% | 65% | 51% | 67% | 83% | 72% | 100% | 89% | 76% | 91% | 100% | 0.3% | 4.7% | 63% | 97% | 37% | 91% | 100% |
| NS(=O)(=O)c1ccc(N/N=C2\C(=O)Nc3ccc(-c4cnco4)cc32)cc1 [GW276655] | 7% | 78% | 60% | 70% | 56% | 78% | 87% | 100% | 100% | 100% | 100% | 94% | 72% | 60% | 36% | 2.5% | 79% | 4% | 100% | 83% |
| COc1cccc(-n2ncc3c(N/N=C/c4ccncc4)ncnc32)c1 [GW784752X] | 2.9% | 99% | 100% | 94% | 93% | 86% | 100% | 71% | 100% | 100% | 82% | 100% | 100% | 73% | 87% | 18% | 95% | 17% | 75% | 90% |
